The values below come from PubChem BioAssay.

Calls of active or inactive are those of the source.

Test [1] has as its system Human papillomavirus type 1a protein E7 (residues 44-93). As to the kind of experiment: small molecules binding HPV E7 44-93 – biochemical, small-molecule microarray, residues 44-93, 635 nm fluorescence, primary screen (AID 1108).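 Further: E7 fragment applied at 1 µg/mL in TBST for 1 h at 4 C; score combines spot fluorescence with its signal to noise ratio.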 To be noted: fluorescence 635 nm, higher = more signal.
Test [2] is described as follows: hepatitis C replication reporter changes, two-sided – Huh7 cells, luciferase reporter, HCV replication inhibitor project, primary screen (AID 1109).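 Further: huh7 hepatoma cells harbouring a luciferase neomycin HCV replicon reporter; luciferase luminescence as measure of HCV replicon replication; test concentration not given here.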 Conditions: Huh7 HCV replicon luciferase reporter, 48 h; higher = more signal. On the technique in general: Reporter assays use an easily measured gene product as a stand-in for the process of interest.
Test [3] addresses Left-right determination factor 2 (Homo sapiens) (UniProt O00292). As to the kind of experiment: small molecules binding LEFTY2 protein – biochemical, small-molecule microarray, 635 nm fluorescence scan, primary screen (AID 1110). To be noted: higher = more signal.
In test [4] the target is Calmodulin-1 (Homo sapiens) (UniProt P0DP23). As to the kind of experiment: small molecules binding calmodulin-1 with EGTA – biochemical, small-molecule microarray, Cy5-labelled CALM1, profiling panel (AID 1111).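 Further: labelled calmodulin applied in Tris saline Tween buffer holding calcium plus EGTA and DTT.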 Conditions: Cy5-CALM1 binding fluorescence, higher = more signal.
Test [5] has the same target. As to the kind of experiment: small molecules binding Ca-loaded calmodulin-1 – biochemical, small-molecule microarray, Cy5-labelled CALM1, plus calcium, artefact control for SMM control-protein annotation, profiling panel (AID 1112).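 Further: score merges spot fluorescence with signal to noise from triplicate slides.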 To be noted: Cy5-CALM1 binding fluorescence, higher = more signal.
Test [6] in a line: probe aWnt5a binding to arrayed compounds – biochemical, biotinylated probe, 635/667 nm fluorescence, primary screen (AID 1113).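 Further: score merges 667 nm fluorescence intensity with signal-to-noise per printed feature.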 Conditions: small-molecule microarray, higher = more signal.
Test [7] in a line: probe aShh binding to arrayed compounds – biochemical, biotinylated probe, 635/667 nm fluorescence, primary screen (AID 1114).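 Further: probe is biotin-labelled aShh protein from a stem cell growth factor screen; measures binding of labelled protein to compounds printed on the slide; score merges feature fluorescence at 667 nm with signal-to-noise.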 Conditions: small-molecule microarray, higher = more signal.
A short description of test [8]: probe aNog binding to arrayed compounds – biochemical, biotinylated probe, 635/667 nm fluorescence, primary screen (AID 1115).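 Further: probe is biotinylated aNog protein used at 0.15 µg/mL for 1 h at 4 C; z-score combines 667 nm fluorescence of each spot with its signal to noise.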 To be noted: small-molecule microarray, higher = more signal.
Test [9] addresses Torsin-1A-interacting protein 1 (Homo sapiens) (UniProt Q5JTV8). As to the kind of experiment: compound microarray binding of lysate hLAP1 – cell lysate, small-molecule microarray, COS7 lysate, 635/667 nm fluorescence, primary screen (AID 1116). Conditions: 635 nm fluorescence, higher = more signal.
Test [10] has as its target Alpha-bungarotoxin (Bungarus multicinctus) (UniProt P60615). As to the kind of experiment: compounds binding labelled alpha-BTX control protein – biochemical, small-molecule microarray, Alexa647 label, 635/667 nm fluorescence, artefact control for SMM control protein annotation, profiling panel (AID 1117). To be noted: alpha-BTX-A647 binding fluorescence, higher = more signal.

In another test the target is Albumin (Bos taurus) (UniProt P02769). As to the kind of experiment: compounds binding labelled BSA control protein – biochemical, small-molecule microarray, Alexa647 label, 635/667 nm fluorescence, artefact control for SMM control protein annotation, profiling panel (AID 1118).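 Further: score merges 667 nm emission intensity and signal-to-noise per printed compound spot.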 To be noted: BSA-A647 binding, fluorescence 635 nm, higher = more signal.
Sequence of Albumin (Bos taurus) (P02769 whole entry, looked up): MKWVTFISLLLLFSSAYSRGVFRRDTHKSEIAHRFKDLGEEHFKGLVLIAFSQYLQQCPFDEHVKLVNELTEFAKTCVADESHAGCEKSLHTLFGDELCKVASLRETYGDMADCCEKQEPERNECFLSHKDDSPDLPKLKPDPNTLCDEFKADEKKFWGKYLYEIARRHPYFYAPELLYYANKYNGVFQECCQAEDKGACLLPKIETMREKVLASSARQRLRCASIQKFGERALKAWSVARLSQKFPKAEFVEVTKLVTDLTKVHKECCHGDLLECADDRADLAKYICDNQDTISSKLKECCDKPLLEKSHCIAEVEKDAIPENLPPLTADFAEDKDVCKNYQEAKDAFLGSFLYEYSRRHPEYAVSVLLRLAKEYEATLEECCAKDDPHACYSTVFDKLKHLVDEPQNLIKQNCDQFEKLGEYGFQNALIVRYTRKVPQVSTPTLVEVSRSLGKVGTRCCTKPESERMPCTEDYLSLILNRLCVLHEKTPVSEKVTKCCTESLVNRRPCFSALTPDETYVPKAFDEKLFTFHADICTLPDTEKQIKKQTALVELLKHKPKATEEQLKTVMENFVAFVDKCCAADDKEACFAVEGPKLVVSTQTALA
Test [11] in a line: probe aXIP binding to arrayed compounds – biochemical, NeuroSMM set, 635/667 nm fluorescence, primary screen (AID 1119).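 Further: probe is the protein aXip251-270 applied at 1 µg/mL to compound-printed slides; binding of probe to printed compounds measured as 667 nm fluorescence plus signal to noise.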 Conditions: small-molecule microarray, higher = more signal, called active from +8 up or from −8 down.
A short description of test [12]: probe aNOTCH3 binding on compound microarray – biochemical, small-molecule microarray, 635/667 nm fluorescence, primary screen (AID 1120).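 Further: probe is a biotin-tagged antibody raised against NOTCH3 rather than NOTCH3 protein; score merges spot fluorescence near 667 nm with spot signal to noise.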 To be noted: higher = more signal.
The nature of test [13]: probe aNOTCH2 binding on compound microarray – biochemical, small-molecule microarray, 635/667 nm fluorescence, primary screen (AID 1121).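 Further: score merges feature fluorescence read at 667 nm with its signal to noise.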 To be noted: higher = more signal.
Test [14] addresses Carbonic anhydrase 2 (Homo sapiens) (UniProt P00918). As to the kind of experiment: compounds binding carbonic anhydrase 2 – biochemical, small-molecule microarray, Alexa647-labelled CAII, profiling panel (AID 1122). To be noted: CAII-A647 binding fluorescence, higher = more signal.
The nature of test [15]: COS7 lysate on small-molecule microarray, probe aHis, 635 nm (AID 1123).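 Further: z-score combines 667nm fluorescence intensity with signal-to-noise per printed compound spot.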 Conditions: COS7 cell lysate, fluorescence, higher = more signal.
Test [16] is described as follows: probe aLAP1 signal on lysate-treated microarray – cell lysate, small-molecule microarray, COS7 lysate, primary screen (AID 1124).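 Further: lysate comes from COS7 cells expressing LAP1 and is applied at 0.3 µg/mL; score merges spot fluorescence near 667 nm with signal-to-noise over triplicate slides.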 To be noted: probe aLAP1, fluorescence, higher = more signal.
The next test has as its system Sam68 (KHDRBS1). As to the kind of experiment: compounds binding KHDRBS1 protein – biochemical, small-molecule microarray, 635 nm fluorescence, primary screen (AID 1125).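 Further: score merges 667 nm channel intensity with signal to noise over triplicate slides.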 Conditions: higher = more signal.
Test [17] has as its system Chordin-like protein 2 (CHRDL2). As to the kind of experiment: compounds binding chordin-like 2 – biochemical, small-molecule microarray, 635 nm fluorescence, primary screen (AID 1126).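 Further: printed compound slides probed with Chrdl2 protein at 4 µg/mL for 1 h at 4 C; score merges 667 nm emission intensity with signal to noise over three replicate slides.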 To be noted: fluorescence 635 nm, higher = more signal.
The target of test [18] is Concanavalin-A (Canavalia ensiformis) (UniProt P02866). As to the kind of experiment: compounds binding concanavalin A lectin – biochemical, small-molecule microarray, Alexa647 label, 635 nm, artefact control for SMM control protein annotation, primary screen (AID 1127).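 Further: z combines 667 nm emission intensity with signal-to-noise across three replicate slides.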 Conditions: ConA-A647 binding fluorescence, higher = more signal.
Sequence of Concanavalin-A (Canavalia ensiformis) (P02866 whole entry, looked up): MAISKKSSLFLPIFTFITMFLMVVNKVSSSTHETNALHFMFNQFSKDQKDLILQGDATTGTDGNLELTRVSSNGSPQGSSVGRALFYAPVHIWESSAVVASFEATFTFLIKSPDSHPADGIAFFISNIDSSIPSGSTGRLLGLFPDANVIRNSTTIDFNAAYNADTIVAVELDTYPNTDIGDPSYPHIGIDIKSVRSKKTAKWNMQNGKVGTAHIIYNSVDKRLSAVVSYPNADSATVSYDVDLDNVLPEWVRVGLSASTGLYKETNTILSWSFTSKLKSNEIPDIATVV

Sequence of Alpha-bungarotoxin (Bungarus multicinctus) (P60615 whole entry, looked up): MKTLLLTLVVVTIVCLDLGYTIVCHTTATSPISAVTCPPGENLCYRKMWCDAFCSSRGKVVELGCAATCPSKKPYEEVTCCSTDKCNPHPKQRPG
Sequence of Torsin-1A-interacting protein 1 (Homo sapiens) (Q5JTV8 whole entry, looked up): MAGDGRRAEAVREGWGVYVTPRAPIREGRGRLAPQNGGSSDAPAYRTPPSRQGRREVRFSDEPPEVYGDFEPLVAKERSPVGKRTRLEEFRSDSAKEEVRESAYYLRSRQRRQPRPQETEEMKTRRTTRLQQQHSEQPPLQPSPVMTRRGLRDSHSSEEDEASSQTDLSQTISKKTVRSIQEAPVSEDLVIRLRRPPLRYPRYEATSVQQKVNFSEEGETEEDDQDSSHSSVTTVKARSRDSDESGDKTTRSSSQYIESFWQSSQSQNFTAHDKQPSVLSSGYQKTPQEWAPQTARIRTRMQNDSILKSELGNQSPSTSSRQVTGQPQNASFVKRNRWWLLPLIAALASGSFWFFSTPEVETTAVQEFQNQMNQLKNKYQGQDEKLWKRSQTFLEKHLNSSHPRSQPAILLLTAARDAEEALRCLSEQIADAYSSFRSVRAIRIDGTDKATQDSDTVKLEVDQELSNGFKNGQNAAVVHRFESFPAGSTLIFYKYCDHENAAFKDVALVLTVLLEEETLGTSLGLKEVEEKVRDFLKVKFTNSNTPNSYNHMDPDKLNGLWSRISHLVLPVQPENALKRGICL
Sequence of Left-right determination factor 2 (Homo sapiens) (O00292 whole entry, looked up): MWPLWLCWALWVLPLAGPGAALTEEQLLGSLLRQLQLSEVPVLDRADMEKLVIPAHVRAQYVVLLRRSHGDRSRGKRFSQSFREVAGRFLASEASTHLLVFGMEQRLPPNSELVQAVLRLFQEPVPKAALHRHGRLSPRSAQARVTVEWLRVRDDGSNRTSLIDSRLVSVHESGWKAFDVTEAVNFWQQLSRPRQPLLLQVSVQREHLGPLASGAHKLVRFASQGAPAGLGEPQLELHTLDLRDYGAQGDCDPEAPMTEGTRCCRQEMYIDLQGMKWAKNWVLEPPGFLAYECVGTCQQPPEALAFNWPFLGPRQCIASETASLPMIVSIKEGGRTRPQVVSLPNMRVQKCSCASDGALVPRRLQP

On to `COc1ccc([Si](C)(C)[C@@H]2[C@@H](CCn3cc([C@H](O)c4ccccc4)nn3)O[C@]3(C(=O)N(Cc4ccc(N5CCOC5=O)cc4)c4ccccc43)[C@H]2C)cc1`, for which the composite z-score is 1.11 in [1]; 0.846 in test [3]; 0.142 in test [4]; -0.488 in [5]; -0.0179 in [6]; 0.0224 in test [7]. Also, the composite z-score in test [8] was -0.0675; in [9] it was 1.74; in [10], 1.06; in the test with Albumin (Bos taurus) it was 0.579; in [12] it was 0.165; in test [13] it was -0.0502. Moreover, the composite z-score in test [14] is 0.0584; in test [15], 0.617; in test [16], 0.664; with Sam68 (KHDRBS1), 1.09; in test [17], 1.03; in test [18], 0.853. Besides, the z-score in test [2] was -2.29. The composite Z-score in [11] is 0.0409 (inactive).
With `C=CCN1Cc2ccccc2C[C@@]2(N=C(c3ccc(OCCCO)cc3)O[C@H]2c2ccccc2)C1=O`, the composite z-score in [1] is 1.46; in test [3] it was 0.473; in test [4] it was 2.97; in test [5], -0.398; in test [6], 0.0873; in [7], 0.19. For the same molecule, the composite z-score in test [8] was -0.179; in test [9], 1.2; in test [10], 1.15; with Albumin (Bos taurus), 0.247; in [12], 0.106; in [13], -0.0148. Also, the composite z-score in test [14] was found to be 0.577; in test [15], 3.06; in [16], 0.326; in the test with Sam68 (KHDRBS1) it was 1.3; in [17], 0.185; in [18] it was 1.14. This molecule registered a z-score in test [2] of -3.08. Further, the composite Z-score in test [11] is 0.667 (inactive).
As for `CC(C)(C)OC(=O)CC[C@]1(C(=O)NCCN2CCOCC2)N=C(c2ccc(OCCCO)cc2)O[C@H]1c1ccccc1N=[N+]=[N-]`, the composite z-score in test [1] came out at 0.775; in test [3], 0.245; in test [4], 1.3; in test [5], 0.374; in test [6] it was 0.0229; in test [7] it was 0.0214. The composite z-score came to 1.73 in test [8]; 1.7 in test [9]; 1.04 in test [10]; 0.942 with Albumin (Bos taurus); 0.286 in test [12]; 0.0684 in test [13]. For the same molecule, the composite z-score was found to be 0.82 in test [14]; 3.05 in test [15]; 1.22 in test [16]; 1.31 in the test on Sam68 (KHDRBS1); 0.186 in test [17]; 0.373 in test [18]. Also, in [2], the z-score came out at 1.08. The composite Z-score in [11] is 0.489 (inactive).
As to `O=C1C[C@]2(c3ccc([N+](=O)[O-])cc3)C(=O)N(Cc3ccccc3)c3cc(CO)ccc3[C@H]2N1CC12CC3CC(CC(C3)C1)C2`, the composite z-score in test [1] is -0.864; in test [3] it was -1.11; in test [4] it was -0.393; in test [5] it was -0.11; in test [6], -0.281; in test [7], -0.408. Besides, the composite z-score was -0.103 in test [8]; -0.0647 in test [9]; -0.814 in test [10]; -0.729 with Albumin (Bos taurus); -0.356 in [12]; -0.207 in test [13]. Besides, the composite z-score in test [14] was -0.406; in test [15] it was 0.284; in [16], 1.66; with Sam68 (KHDRBS1), -1.26; in test [17], -1.27; in test [18], -1.73. Moreover, the z-score in test [2] is -0.411. The composite Z-score in test [11] was -0.767 (inactive).
As to `O=C(NC1CC1)[C@@H]1c2ccccc2C(=O)N(Cc2ccccc2)[C@H]1c1ccc(CO)cc1`, the composite z-score in test [1] is 0.511; in test [3] it was -1.25; in test [4] it was -0.564; in test [5], -0.648; in [6], -0.148; in test [7] it was 0.0099. The composite z-score is 0.368 in test [8]; 0.835 in test [9]; 0.406 in test [10]; 0.0082 in the test with Albumin (Bos taurus); -0.272 in test [12]; -0.127 in [13]. The composite z-score in [14] is 0.698; in [15] it was 2.72; in [16], 1.36; with Sam68 (KHDRBS1), 0.372; in test [17], -0.346; in test [18], 0.38. Moreover, the z-score in test [2] was -0.89. In [11], the composite Z-score was 0.081 (inactive).
